Rows were chosen to be rich in hits. Some 0.33% of all compounds tested hit in one or more screens of this group.
Tb PGK inh: blocks T. brucei phosphoglycerate kinase; Potency, µM (highest dose often 57.5 µM), most hits filed as inhibitors; PGK/GAPDH coupled, Kinase-Glo luminescence, 60 min; P07378; hit rate 0.043% among 380,000; note: nearly all actives have a fitted effect of over 60% in size
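Recombinant glycosomal PGK reaction used 1,3-bisphosphoglycerate generated in-well by GAPDH (100nM final) in 100mM TEA pH 7.6, 5mM MgCl2, 0.01% Tween-20. After 60 minutes at room temperature, ATP was read by Kinase-Glo Plus luminescence end-point.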
Pin1 inhibitor: human Pin1 inhibition | Q13526 | Pin1 FP peptide displacement, HiFluor488, 10 min | Potency, µM (top dose mostly 115 µM), usual class: inhibitors | hit rate 0.009% among 390,000; active = well fitted inhibition curve with a large enough effect in the polarisation, with a control signal flat, not every such curve was filed as active; inconclusive = small, poorly fitted or top-dose-only effect, or effect the other way, or a change in a side signal; inactive = no such curve, though single readings can be large or run the other way; the % refers to the polarisation
Target sequence (Q13526 whole entry, looked up): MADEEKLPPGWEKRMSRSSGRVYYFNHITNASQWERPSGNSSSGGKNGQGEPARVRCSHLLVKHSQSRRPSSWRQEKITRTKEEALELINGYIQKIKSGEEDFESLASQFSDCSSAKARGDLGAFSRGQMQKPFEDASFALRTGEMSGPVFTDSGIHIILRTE
GLS inhibitor: blocks human kidney-isoform glutaminase activity | GLS enzymatic activity, qHTS titration | O94925 | Potency, µM (titrated, usually from 45.5 µM), actives largely listed as inhibitors | hit rate 0.21% among 410,000 | AID 624170
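hKGA in 45 mM KH2PO4 pH 8.2, 0.02% Tween-20 with pin-transferred compounds; 1 mM L-glutamine (stock) plus glutamate oxidase/HRP/Amplex Red coupling added. Fluorescence read initially and after 30 min at RT.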
IDH1 R132H inh: blocks human mutant IDH1 R132H enzyme; O75874; IDH1-R132H enzyme, NADPH consumption, diaphorase/resazurin fluorescence; Potency, µM (top dose mostly 76.6 µM), usual class: inhibitors; hit rate 0.093% among 390,000; note: nearly all actives have a fitted effect of over 65% in size
Target sequence (O75874 whole entry R132H, stated change not applied): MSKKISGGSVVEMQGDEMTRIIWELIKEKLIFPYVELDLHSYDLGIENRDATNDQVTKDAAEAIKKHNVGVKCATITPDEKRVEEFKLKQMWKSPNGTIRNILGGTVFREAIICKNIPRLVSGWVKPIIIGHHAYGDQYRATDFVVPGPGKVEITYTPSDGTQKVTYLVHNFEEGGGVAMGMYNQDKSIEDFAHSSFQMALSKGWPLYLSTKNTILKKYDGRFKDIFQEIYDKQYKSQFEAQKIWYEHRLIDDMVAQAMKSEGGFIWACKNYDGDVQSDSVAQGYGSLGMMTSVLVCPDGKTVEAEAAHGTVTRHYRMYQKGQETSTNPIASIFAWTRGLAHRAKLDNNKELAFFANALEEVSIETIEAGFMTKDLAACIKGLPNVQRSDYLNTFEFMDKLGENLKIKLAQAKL
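IDH1-R132H (0.5 ug/mL dispensed) in pH 7.5 Tris buffer was preincubated 30 min with compound, then given a substrate mix of 0.016 mM NADPH and 2 mM alpha-KG for 80 min at room temperature; remaining NADPH was read by diaphorase/resazurin fluorescence.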
IDH1 autofl: autofluorescence interference, mutant IDH1 hit counter-screen | 750 tested, under 10 active | inhibition of signal, % at 51.2 µM | Resorufin detection reagent fluorescence interference, cell-free | shares compounds with IDH1 R132H inh | AID 623980
IDH1 WT: inhibits human wild-type IDH1, mutant selectivity check. AID 623995. hit rate 9% among 750. shares compounds with IDH1 R132H inh. Potency, µM (series often up to 115 µM), usual class: inhibitors. WT IDH1 enzyme, NADPH diaphorase/resazurin fluorescence; note: nearly all actives have a fitted effect of over 55% in size
Target sequence (O75874 whole entry, looked up): as the sequence (O75874 whole entry R132H, stated change not applied) above, with H132R counted along it
mIDH1 confirm: confirmation of human mutant IDH1 inhibitors | shares compounds with IDH1 R132H inh | IDH1 R132H enzyme, NADPH diaphorase/resazurin fluorescence | Potency, µM (top dose mostly 76.6 µM), actives largely listed as inhibitors | hit rate 83% among 750 | AID 624002; note: nearly all actives have a fitted effect of over 50% in size
A number is an active result; - = inactive; ? = inconclusive; . = no result given; [ ] = remark or other dose. Unless noted, calls come from the whole dose curve; as a rule, active = well fitted curve in the direction sought with a large enough effect; inconclusive = small, poorly fitted or top-dose-only effect, or another doubt; inactive = no such curve, though single readings can be large; an effect the other way counts as inactive or inconclusive.

SMILES	Tb PGK inh	Pin1 inhibitor	GLS inhibitor	IDH1 R132H inh	IDH1 autofl	IDH1 WT	mIDH1 confirm
CC1(C)CC(=O)C2=C(C1)NC1=C(C(=O)c3ccccc31)C2c1cc([N+](=O)[O-])ccc1O (stereo not given)	-	-	-	?	-	-	32µM
O=C1CCCC2=C1C1(CCSCC1)N=C(Nc1nc3ccccc3o1)N2	.	-	.	.	.	.	.
COc1cc2ncnc(N(C)Cc3csc(C)n3)c2cc1-c1ccc2c(c1)OCO2	.	-	.	.	.	.	.
CCN(CC)S(=O)(=O)c1ccc2c(c1)N(CC(=O)Nc1ccc(Cl)cc1)C(=O)C1CCCN21 (stereo not given)	-	?	-	?	-	-	28µM
O=[N+]([O-])c1ccc(Nc2ccccc2)c2nonc12	-	-	-	-	.	.	.
COc1cccc(C2c3c(ncn(-c4ccccc4SC)c3=N)Oc3ccc4ccccc4c32)c1 (stereo not given)	.	-	.	.	.	.	.
CCn1c2ccccc2c2cc(/C=N/n3c(-c4cc(C)[nH]n4)n[nH]c3=S)ccc21	-	-	?	?	-	-	14µM
CCc1nc(SCC(=O)N2CC(=O)Nc3ccccc32)c2c(C)c(C)sc2n1	-[11.5 µM]	-	-	?	-	-	32µM
CCOc1ccc(-n2c(=S)sc3c(=O)[nH]c(SCC(=O)NC(C)CC)nc32)cc1 (stereo not given)	-	-	-	37µM	-	8.9µM	32µM
Cc1cc2c(s1)c1cnn(Cc3ccc(C#N)cc3)c(=O)c1n2C	.	-	.	.	.	.	.
CC#CCC(C)[C@H](O)/C=C/C1[C@H](O)C[C@@H]2C/C(=C\CCCC(=O)O)C[C@H]12 (stereo not given in full)	.	.	-	.	.	.	.
Cc1ccc(NS(=O)(=O)c2cc3c(cc2N2CCCCC2)NC(=O)CC3)cc1C	.	-	.	.	.	.	.
Cc1cccc2c1N(CCOc1ccc(C(C)(C)C)cc1)C(=O)C2=O	-	-	-	?	-	-	25µM
COc1ccc(CN(CCC(c2ccccc2)c2ccc(OC(C)C)cc2)C(=O)CCl)cc1OC (stereo not given)	-	-	-	?	-	-	7.9µM
COc1ccc(-c2c(-c3ccsc3)oc(=O)c3cc(OC)c(OC)cc23)cn1	-	-	-	28µM	-	-	8.9µM
CC1CCN(S(=O)(=O)c2ccc(NC(=O)[C@@H]3CCCC[C@@H]3C(=O)O)cc2)CC1	-	-	-	-	.	.	.
CC1(C)N=C(Nc2nc3ccccc3o2)NC2=C1C(=O)CCC2	.	-	.	.	.	.	.
Cc1cnc(N2CCC(C(N)=O)CC2)nc1-c1cccc(N(C)C)c1	.	-	.	.	.	.	.
CCN(CC)C(=O)c1sc2c(c1C)c(=O)n(-c1ccc(OC)cc1OC)c(=O)n2Cc1cc(C)ccc1C	-	-	-	40µM	-	-	22µM
Nc1c(C(=O)NCc2ccccc2)sc2nc(N3CCOCC3)c3c(c12)CCCC3	-	-	-	?	-	?	7.9µM
O=C(NC1CCCC1)C(c1ccccc1F)N(C(=O)c1csnn1)c1ccccc1 (stereo not given)	-	-	-	?	-	-	16µM
Cc1ccc(-c2c(C)n3c4c(=O)n(C)c(=O)n(C)c4nc3n2CCO)cc1	-	-	-	-	.	.	.
CCOC(=O)CC(=O)CSc1nc2c(sc(=S)n2-c2ccc(OCC)cc2)c(=O)[nH]1	-	-	-	-	.	.	.
COC1=C/C(=C/c2c(N)n3c(nc2=O)sc2cc(S(C)(=O)=O)ccc23)C=CC1=O	-	?	?	-	.	.	.
COc1cc2c(-c3ccc(O)cc3)nc3c(c(C)nn3-c3ccccc3)c2cc1OC	-	?	?	?	-	-	11µM
SMILES	Tb PGK inh	Pin1 inhibitor	GLS inhibitor	IDH1 R132H inh	IDH1 autofl	IDH1 WT	mIDH1 confirm
COc1ccc2nc(-c3ccc(N)cc3)[nH]c2c1	-	?	-	-	.	.	.
O=C1CCCC2=C1C(c1ccccc1Cl)N=C(Nc1nc3ccccc3o1)N2 (stereo not given)	.	-	.	.	.	.	.
CCc1cc2c(=O)n(Cc3ccco3)c(SCC(=O)NCC3CCCO3)nc2s1 (stereo not given)	-	-	-	-	.	.	.
O=S(=O)(/N=C(/Nc1ccc(Cl)c(S(=O)(=O)Nc2ccccc2Cl)c1)c1ccc(F)cc1)c1ccccc1	-	-	-	?	-	-	?
CCN(CC)S(=O)(=O)c1ccc2c(c1)N(CC(=O)Nc1cccc(C)c1C)C(=O)C1CCCN21 (stereo not given)	-	?	-	-	.	.	.
CC(=O)Oc1cc(O)c2c(c1)OC(c1ccc(OC(C)=O)c(OC(C)=O)c1)C(OC(C)=O)C2=O (stereo not given)	-	-	-	52µM	-	-	?
CC(C)C[C@H]1CN([C@@H](Cc2ccc(O)cc2)CN2CCC[C@@H]2CN2C(=O)C(=O)NC[C@@H]2Cc2ccccc2)C(=O)C(=O)N1CC1CCCCC1	-	-	-	45µM	-	-	14µM
COc1ccc(/C=C/C(=O)NC(=S)Nc2ccc(S(=O)(=O)Nc3cc(OC)ncn3)cc2)cc1	-	-	-	?	-	40µM	5µM
Nc1ccc(C(=O)N/N=C/c2cn(Cc3ccc(F)cc3)c3ccccc23)cc1	-	-	-	-	.	.	.
COc1cccc(-c2nc3c(C#N)c[nH]n3c2NC2CCC(C)CC2)c1 (stereo not given)	-	-	?	-	.	.	.
O=C(COC(=O)c1ccccc1C(=O)c1ccccc1)Nc1cccc([N+](=O)[O-])c1	-	-	-	-	.	.	.
CC(=O)c1ccc(NC(=O)c2sc3nc(N4CCOCC4)c4c(c3c2N)CCCC4)cc1	-	-	-	?	-	-	6.3µM
COc1cc(/C=N/NC(=O)c2cc(-c3ccco3)nc3ccccc23)cc(OC)c1O	-	?	-	-	.	.	.
Cc1cc(C)cc(N(C(=O)CCC(=O)Nc2cc(C)on2)C(C(=O)NC2CCCC2)c2ccco2)c1 (stereo not given)	-	-	-	?	-	-	25µM
O=C1/C(=C\c2ccc(Cl)c(Cl)c2)CN(C(=O)CCN2CCOCC2)C/C1=C/c1ccc(Cl)c(Cl)c1	-	-	-	?	-	-	28µM
Nc1ccc(C(=O)O)c(O)c1	-	-	-	-	.	.	.
Cc1ccc2nc3n(c2c1)CCCN3	-	-	-	-	.	.	.
CC(C)C[C@@H](CN1CCC[C@@H]1CN1C(=O)C(=O)NC[C@@H]1Cc1ccccc1)N1C[C@H](Cc2ccccc2)N(CC2CCCCCC2)C(=O)C1=O	-	-	-	40µM	-	-	20µM
CC(=O)NC1C(=O)N(CCN2CCOCC2)c2ccc(Cl)cc21 (stereo not given)	?	-	?	41µM	-	?	-
C/C(=N\Nc1ccc(C(=O)c2c(C)cc3ccccn23)cc1[N+](=O)[O-])c1ccc(O)cc1	-	-	-	-	.	.	.
Cc1cccc2c1c1ccc3c(c1n2C)C(=O)C=CC3=O	-	?	-	40µM	-	-	25µM
CC(=O)Nc1cccc(OCc2cccc(C3Nc4ccccc4C(=O)N3Cc3ccco3)c2)c1 (stereo not given)	.	-	.	.	.	.	.
